Consider three compounds from PubChem BioAssay (NCATS).

Inconclusive results are not listed. A call without a number means that no potency is given here. The source made the active and inactive calls. Unless noted, the call rests on the fitted dose curve; in most records, active means well fitted curve in the direction sought with a large enough effect; inconclusive means small, poorly fitted or top-dose-only effect, or another doubt; inactive means no such curve, though single readings can be large; an effect the other way counts as inactive or inconclusive.

The target in assay [1] is Galactokinase (Homo sapiens) (UniProt P51570). Description: qHTS Validation Assay for Inhibitors of Human Galactokinase (GALK) (AID 493189). An outline of the steps:
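GALK (5 nM) with 35 uM ATP and 100 uM galactose in HEPES pH8.0, MgCl2, NaCl, DTT, BSA; 1 h at room temperature. Residual ATP read by Kinase-Glo Plus luminescence after 10 min.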

The nature of assay [2]: Validation screen for small molecules that induce DNA re-replication in SW480 colon adenocarcinoma cells (AID 504364). An outline of the steps: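 Image-based DNA content read-out: Hoechst stain 40 min, total nuclear fluorescence intensity (ex 405 nm, em 500-530 nm) after 48 h compound exposure of 250 SW480 cells/well at 37 C, 5% CO2, versus DMSO vehicle.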
Assay [3] has as its target Estrogen receptor (Homo sapiens) (UniProt P03372). The experiment in a line: qHTS assay for small molecule agonists of estrogen receptor alpha signaling (AID 588514; calls by dose curve; further: nearly all actives have a fitted effect of over 70% in size). A digest of the protocol: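 EC50 and efficacy came from Hill fits of beta-lactamase reporter signal (CCF4 dye, 2 h at room temperature) scaled between DMSO and 20 nM 17-beta-estradiol. Agonist mode: HEK293 ER-alpha-UAS-bla cells in charcoal/dextran-stripped serum medium, 18 h compound exposure at 37 C.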

Assay [4] has as its target Androgen receptor (Homo sapiens) (UniProt P10275). Description: qHTS assay for small molecule antagonists of androgen receptor signaling (AID 588516; active means well fitted curve in the direction sought with a large enough effect in the signal ratio, with a control signal flat, not every such curve was filed as active; the % refers to the signal ratio; further: potency means the concentration at half of the fitted maximal effect). Particulars: AR-UAS-bla HEK293, beta-lactamase ratio, antagonist mode, 16 h. An outline of the steps:
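AR-UAS-bla-GripTite HEK 293 cells (2000/well, 5 h at 37 C) received compound titrations, then R1881 at 10 nM final; after 16 h at 37 C, CCF4 dye 2 h RT, beta-lactamase fluorescence read; IC50 from Hill fits.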

Estrogen receptor (Homo sapiens), sequence (P03372 whole entry, looked up): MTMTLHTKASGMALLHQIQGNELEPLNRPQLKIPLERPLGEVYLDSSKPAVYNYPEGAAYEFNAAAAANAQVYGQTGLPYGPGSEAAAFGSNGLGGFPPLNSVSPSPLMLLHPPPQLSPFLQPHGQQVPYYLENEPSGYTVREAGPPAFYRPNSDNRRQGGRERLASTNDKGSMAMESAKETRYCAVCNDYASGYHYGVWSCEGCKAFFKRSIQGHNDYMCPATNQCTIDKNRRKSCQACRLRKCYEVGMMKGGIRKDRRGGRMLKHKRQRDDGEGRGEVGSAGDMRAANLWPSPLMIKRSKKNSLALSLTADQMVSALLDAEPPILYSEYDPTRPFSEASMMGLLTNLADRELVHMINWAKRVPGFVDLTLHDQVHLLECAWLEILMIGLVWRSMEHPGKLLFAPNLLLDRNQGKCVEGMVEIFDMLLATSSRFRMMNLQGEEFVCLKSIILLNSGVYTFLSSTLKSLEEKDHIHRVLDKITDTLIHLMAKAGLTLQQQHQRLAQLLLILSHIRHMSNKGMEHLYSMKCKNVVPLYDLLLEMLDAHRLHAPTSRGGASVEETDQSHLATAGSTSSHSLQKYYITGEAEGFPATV
Androgen receptor (Homo sapiens), sequence (P10275 whole entry, looked up): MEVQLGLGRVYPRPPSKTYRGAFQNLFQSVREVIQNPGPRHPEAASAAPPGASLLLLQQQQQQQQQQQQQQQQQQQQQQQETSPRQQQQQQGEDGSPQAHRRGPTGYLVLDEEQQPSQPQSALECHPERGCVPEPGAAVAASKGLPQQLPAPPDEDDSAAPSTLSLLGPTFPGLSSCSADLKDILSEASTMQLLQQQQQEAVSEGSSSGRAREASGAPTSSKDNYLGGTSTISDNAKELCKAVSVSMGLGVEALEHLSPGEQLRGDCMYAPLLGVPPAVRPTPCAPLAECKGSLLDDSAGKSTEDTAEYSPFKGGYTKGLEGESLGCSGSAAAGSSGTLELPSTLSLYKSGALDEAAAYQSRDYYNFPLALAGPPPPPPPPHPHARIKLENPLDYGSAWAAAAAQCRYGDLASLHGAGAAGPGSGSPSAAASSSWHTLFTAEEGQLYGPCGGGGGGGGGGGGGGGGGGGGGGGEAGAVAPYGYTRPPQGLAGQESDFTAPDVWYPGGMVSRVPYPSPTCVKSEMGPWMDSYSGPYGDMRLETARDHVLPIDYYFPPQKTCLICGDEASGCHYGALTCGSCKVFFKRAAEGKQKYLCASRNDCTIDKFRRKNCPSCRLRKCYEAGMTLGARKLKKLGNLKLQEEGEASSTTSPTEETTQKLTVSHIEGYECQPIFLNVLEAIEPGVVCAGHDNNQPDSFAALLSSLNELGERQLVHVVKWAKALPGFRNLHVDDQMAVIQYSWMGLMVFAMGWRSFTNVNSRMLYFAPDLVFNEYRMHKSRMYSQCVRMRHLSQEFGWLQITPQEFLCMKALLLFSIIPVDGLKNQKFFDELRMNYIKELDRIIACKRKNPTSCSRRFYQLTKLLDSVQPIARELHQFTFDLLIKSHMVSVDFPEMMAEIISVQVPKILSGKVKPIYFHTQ
Galactokinase (Homo sapiens), sequence (P51570 whole entry, looked up): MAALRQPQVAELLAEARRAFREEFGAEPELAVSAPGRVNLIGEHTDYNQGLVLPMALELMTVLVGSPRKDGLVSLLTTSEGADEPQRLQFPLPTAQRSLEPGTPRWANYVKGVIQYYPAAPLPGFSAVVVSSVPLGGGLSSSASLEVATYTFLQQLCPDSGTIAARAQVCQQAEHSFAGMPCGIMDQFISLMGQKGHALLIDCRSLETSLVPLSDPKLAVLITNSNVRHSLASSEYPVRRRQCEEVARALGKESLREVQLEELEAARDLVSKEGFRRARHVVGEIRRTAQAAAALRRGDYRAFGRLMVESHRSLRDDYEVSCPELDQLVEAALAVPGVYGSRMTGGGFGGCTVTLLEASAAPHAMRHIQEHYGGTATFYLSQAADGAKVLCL

Turning to `N=c1ccn2c(n1)O[C@H]1[C@@H](O)[C@@H](CO)O[C@H]12`, the compound was called inactive in assay [1] and in assay [2]. As for `CC(C=CC1=C(C)CCCC1(C)C)=CC=CC(C)=CC(=O)Nc1ccc(O)cc1`, in assay [3], the compound was classed as inactive. In assay [4], the Potency is 35.5 µM (active).

For `OC[C@@H](O)[C@@H](O)[C@H](O)[C@@H](O)CO`, in assay [3], the call was inactive.
